From paper PMC7862700, “An all-to-all approach to the identification of sequence-specific readers for epigenetic DNA modifications on cytosine”

Columns and labels:
Assay in all cases: DAPPL (digital affinity profiling via proximity ligation, sequencing); 10 mM Tris-HCl pH 7.5, 50 mM NaCl, 1 mM DTT, 4% glycerol, room temperature, 30 min; GST-TFs on glutathione beads, 16-mer random dsDNA library, 0.1% formaldehyde crosslink after washing; high values mean tight binding
FEV = target: T1, FEV (Homo sapiens, UniProt Q99581 1-238); conditions: protein: recombinant; tags: N-terminal GST; dsDNA, one strand shown
T1 sequence: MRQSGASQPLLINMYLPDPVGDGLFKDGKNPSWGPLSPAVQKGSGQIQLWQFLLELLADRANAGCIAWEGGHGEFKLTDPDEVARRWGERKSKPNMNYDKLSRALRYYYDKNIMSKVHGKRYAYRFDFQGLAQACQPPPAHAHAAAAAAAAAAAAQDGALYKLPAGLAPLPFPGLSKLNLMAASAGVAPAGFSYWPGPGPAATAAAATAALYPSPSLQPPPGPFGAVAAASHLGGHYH
How it was run: (§1)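 In yeast, human transcription factors were expressed with a GST fusion, then pulled down on glutathione beads and given DNA barcodes. Pooled with a tag-only sample, they were exposed to 200 nmole of a 16-mer random double-stranded DNA library (Tris/NaCl/DTT/glycerol buffer, room temperature, 30 min), washed, crosslinked with 0.1% formaldehyde, proximity-ligated using BsaI/T4 ligase for 1 h at 37 °C, PCR-amplified and read on an Illumina NextSeq500. Each hexamer's frequency of reads for a factor, divided by the matching frequency for the tag-only sample, gives the binding signal.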

ETV5 = ETV5 (Homo sapiens, UniProt P41161 1-510); conditions: protein: recombinant; tags: N-terminal GST; dsDNA, one strand shown
ETV5, sequence (P41161 whole entry): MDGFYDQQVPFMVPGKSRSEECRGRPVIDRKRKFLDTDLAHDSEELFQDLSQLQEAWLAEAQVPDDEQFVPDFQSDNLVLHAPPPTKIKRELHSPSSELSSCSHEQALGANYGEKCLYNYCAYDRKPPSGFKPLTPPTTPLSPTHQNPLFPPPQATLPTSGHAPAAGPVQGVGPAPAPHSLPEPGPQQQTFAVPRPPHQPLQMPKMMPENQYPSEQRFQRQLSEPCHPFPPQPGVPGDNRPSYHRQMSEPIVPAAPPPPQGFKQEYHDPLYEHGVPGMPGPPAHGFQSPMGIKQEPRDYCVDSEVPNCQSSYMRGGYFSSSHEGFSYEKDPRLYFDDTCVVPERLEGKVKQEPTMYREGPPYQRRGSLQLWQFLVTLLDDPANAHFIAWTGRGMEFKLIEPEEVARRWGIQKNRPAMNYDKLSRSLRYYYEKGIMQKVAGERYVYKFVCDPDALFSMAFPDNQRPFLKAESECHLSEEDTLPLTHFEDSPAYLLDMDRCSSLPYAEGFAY
How it was run: as §1

HSF1 = HSF1 (Homo sapiens, UniProt Q00613 1-529); conditions: protein: recombinant; tags: N-terminal GST; chain copies: 3; dsDNA, one strand shown
HSF1, sequence (Q00613 whole entry): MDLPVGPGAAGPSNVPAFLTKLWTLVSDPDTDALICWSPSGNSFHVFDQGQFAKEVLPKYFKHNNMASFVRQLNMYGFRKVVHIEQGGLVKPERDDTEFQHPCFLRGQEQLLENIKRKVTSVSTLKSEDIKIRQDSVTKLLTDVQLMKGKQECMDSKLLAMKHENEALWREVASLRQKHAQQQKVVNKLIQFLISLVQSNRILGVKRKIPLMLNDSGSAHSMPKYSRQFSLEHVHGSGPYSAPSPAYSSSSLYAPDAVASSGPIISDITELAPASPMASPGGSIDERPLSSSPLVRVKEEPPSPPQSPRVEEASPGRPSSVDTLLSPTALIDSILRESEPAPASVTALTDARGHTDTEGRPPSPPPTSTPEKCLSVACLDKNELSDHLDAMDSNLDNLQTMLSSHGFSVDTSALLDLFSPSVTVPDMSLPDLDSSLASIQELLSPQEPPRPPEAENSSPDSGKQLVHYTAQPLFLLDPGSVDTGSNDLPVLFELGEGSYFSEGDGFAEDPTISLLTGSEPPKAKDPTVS
How it was run: as §1

ELF4 = ELF4 (Homo sapiens, UniProt Q99607 1-663); conditions: protein: recombinant; tags: N-terminal GST; dsDNA, one strand shown
ELF4, sequence (Q99607 whole entry): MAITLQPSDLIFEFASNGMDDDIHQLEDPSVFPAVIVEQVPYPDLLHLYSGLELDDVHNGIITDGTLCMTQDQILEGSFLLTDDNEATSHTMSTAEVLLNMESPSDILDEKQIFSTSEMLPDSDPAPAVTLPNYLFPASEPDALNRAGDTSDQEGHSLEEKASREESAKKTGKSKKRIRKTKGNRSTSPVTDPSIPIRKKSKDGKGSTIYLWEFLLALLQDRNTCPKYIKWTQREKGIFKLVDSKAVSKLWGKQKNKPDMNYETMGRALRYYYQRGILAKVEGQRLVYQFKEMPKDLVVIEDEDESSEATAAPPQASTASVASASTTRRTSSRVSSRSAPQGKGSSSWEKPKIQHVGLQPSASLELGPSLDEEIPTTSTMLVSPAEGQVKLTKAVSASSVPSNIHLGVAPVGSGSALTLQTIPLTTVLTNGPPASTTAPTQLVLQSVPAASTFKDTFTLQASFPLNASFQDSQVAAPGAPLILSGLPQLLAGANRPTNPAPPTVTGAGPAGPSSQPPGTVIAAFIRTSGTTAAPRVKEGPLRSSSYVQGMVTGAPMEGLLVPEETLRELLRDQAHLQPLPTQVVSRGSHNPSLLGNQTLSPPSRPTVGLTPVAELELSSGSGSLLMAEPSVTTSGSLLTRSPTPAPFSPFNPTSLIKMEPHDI
How it was run: as §1

ELK4 = target: T2, ELK4 (Homo sapiens, UniProt P28324-2 1-405); conditions: protein: recombinant; tags: N-terminal GST; dsDNA, one strand shown
T2 sequence: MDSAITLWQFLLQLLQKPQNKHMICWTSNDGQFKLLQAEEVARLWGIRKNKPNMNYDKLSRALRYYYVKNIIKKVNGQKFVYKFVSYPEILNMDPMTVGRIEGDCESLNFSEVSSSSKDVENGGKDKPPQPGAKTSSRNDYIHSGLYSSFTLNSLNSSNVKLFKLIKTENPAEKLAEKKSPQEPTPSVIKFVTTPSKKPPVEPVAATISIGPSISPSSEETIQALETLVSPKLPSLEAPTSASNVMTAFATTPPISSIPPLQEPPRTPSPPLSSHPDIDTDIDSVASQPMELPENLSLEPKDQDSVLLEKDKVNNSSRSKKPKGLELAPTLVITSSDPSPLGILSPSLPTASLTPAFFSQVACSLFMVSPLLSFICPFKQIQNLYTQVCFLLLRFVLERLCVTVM
How it was run: as §1

ETV2 = target: T3, ETV2 (Homo sapiens, UniProt O00321 1-342); conditions: protein: recombinant; tags: N-terminal GST; dsDNA, one strand shown
T3 sequence: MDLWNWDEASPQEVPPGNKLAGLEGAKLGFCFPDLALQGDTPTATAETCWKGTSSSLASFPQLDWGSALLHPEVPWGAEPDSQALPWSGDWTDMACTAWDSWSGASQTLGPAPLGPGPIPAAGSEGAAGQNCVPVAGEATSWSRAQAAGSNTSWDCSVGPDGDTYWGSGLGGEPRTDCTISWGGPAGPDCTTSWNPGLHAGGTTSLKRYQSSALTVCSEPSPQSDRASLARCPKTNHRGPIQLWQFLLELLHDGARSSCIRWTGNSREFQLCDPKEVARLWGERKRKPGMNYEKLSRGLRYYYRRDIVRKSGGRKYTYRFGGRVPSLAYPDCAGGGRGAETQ
How it was run: as §1

ELF3 = target: T4, ELF3 (Homo sapiens, UniProt P78545 1-371); conditions: protein: recombinant; tags: N-terminal GST; dsDNA, one strand shown
T4 sequence: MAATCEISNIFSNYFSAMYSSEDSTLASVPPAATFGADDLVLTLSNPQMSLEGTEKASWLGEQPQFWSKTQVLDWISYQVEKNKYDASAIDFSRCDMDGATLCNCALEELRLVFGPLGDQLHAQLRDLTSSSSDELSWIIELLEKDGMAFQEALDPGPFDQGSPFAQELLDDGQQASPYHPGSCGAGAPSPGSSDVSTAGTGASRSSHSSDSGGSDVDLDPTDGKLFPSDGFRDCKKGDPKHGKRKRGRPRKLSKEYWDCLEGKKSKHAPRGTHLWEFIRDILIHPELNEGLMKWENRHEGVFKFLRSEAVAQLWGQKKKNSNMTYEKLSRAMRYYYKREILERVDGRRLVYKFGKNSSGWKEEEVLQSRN
How it was run: as §1

CRX = CRX (Homo sapiens, UniProt O43186 1-299); conditions: protein: recombinant; tags: N-terminal GST; dsDNA, one strand shown
CRX, sequence (O43186 whole entry): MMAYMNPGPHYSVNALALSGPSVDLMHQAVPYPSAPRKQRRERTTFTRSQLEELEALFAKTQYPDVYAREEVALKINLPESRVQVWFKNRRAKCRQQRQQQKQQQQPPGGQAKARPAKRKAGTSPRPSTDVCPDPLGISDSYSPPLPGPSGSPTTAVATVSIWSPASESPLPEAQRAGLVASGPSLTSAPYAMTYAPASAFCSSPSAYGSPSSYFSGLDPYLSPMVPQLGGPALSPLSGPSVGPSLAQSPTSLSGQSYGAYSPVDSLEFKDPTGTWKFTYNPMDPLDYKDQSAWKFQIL
How it was run: as §1

ETV1 = ETV1 (Homo sapiens, UniProt P50549 1-477); conditions: protein: recombinant; tags: N-terminal GST; dsDNA, one strand shown
ETV1, sequence (P50549 whole entry): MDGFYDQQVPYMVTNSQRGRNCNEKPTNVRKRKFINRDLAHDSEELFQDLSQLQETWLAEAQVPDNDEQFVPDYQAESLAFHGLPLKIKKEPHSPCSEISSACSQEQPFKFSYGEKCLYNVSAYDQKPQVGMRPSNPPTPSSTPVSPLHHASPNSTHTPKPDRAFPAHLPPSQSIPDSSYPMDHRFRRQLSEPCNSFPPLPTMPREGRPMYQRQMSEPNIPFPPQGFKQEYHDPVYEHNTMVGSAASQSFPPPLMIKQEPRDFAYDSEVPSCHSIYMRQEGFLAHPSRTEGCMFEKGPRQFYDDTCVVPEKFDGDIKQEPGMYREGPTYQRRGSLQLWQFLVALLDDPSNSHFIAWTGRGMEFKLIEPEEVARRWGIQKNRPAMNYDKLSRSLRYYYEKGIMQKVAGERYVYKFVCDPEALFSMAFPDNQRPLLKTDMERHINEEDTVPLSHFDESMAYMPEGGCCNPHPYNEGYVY
How it was run: as §1

ERF = target: T5, ERF (Homo sapiens, UniProt P50548 1-548); conditions: protein: recombinant; tags: N-terminal GST; dsDNA, one strand shown
T5 sequence: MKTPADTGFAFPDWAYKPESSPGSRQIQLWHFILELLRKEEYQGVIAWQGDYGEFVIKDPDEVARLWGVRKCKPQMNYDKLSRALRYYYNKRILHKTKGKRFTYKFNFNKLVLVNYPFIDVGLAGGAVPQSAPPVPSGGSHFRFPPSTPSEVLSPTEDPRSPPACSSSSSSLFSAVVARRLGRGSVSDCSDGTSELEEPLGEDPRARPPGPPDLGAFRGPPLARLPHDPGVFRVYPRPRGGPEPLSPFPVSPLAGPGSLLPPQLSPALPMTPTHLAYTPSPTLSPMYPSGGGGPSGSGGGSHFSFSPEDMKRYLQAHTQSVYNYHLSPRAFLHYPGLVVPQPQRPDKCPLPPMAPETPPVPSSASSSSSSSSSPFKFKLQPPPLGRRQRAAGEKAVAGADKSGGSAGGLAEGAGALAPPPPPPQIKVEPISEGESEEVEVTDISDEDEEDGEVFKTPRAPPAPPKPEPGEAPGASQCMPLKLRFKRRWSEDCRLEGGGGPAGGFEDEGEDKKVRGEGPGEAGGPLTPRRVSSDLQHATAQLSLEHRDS
How it was run: as §1

ETV3L = target: T6, ETV3L (Homo sapiens, UniProt Q6ZN32 1-361); conditions: protein: recombinant; tags: N-terminal GST; dsDNA, one strand shown
T6 sequence: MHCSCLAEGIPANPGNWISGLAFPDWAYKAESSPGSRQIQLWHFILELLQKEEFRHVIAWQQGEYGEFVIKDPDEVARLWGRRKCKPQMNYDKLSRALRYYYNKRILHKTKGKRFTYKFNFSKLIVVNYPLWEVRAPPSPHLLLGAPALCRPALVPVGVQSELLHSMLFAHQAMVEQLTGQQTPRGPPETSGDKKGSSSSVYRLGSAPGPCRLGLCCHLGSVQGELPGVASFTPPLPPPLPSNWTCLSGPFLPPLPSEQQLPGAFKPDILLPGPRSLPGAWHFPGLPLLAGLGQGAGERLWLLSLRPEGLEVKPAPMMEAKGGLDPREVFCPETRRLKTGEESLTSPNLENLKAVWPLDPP
How it was run: as §1

ETS2 = target: T7, ETS2 (Homo sapiens, UniProt P15036 1-469); conditions: protein: recombinant; tags: N-terminal GST; dsDNA, one strand shown
T7 sequence: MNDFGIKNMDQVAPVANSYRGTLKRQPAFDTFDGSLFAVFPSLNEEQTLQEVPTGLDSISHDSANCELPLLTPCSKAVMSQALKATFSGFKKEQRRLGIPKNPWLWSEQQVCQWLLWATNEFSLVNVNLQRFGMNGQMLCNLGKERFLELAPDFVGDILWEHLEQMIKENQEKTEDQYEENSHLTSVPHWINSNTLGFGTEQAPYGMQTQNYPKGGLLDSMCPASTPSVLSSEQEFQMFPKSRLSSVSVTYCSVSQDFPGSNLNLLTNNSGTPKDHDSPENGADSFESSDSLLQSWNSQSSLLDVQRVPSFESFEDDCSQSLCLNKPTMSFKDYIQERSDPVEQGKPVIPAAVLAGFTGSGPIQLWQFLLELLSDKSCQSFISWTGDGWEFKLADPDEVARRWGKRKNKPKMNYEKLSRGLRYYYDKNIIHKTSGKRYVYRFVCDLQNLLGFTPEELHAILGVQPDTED
How it was run: as §1

SPDEF = target: T8, SPDEF (Homo sapiens, UniProt O95238 1-335); conditions: protein: recombinant; tags: N-terminal GST; dsDNA, one strand shown
T8 sequence: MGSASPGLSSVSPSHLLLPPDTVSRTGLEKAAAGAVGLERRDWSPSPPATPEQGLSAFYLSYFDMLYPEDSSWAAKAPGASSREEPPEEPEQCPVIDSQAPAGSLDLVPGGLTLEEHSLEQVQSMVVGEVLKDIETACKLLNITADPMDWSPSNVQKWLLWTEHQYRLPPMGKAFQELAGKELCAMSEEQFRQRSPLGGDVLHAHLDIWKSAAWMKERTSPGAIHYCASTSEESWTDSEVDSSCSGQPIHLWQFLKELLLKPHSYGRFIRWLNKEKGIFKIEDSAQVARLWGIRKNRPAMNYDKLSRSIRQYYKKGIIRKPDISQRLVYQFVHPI
How it was run: as §1

ETV7 = target: T9, ETV7 (Homo sapiens, UniProt Q9Y603 1-341); conditions: protein: recombinant; tags: N-terminal GST; dsDNA, one strand shown
T9 sequence: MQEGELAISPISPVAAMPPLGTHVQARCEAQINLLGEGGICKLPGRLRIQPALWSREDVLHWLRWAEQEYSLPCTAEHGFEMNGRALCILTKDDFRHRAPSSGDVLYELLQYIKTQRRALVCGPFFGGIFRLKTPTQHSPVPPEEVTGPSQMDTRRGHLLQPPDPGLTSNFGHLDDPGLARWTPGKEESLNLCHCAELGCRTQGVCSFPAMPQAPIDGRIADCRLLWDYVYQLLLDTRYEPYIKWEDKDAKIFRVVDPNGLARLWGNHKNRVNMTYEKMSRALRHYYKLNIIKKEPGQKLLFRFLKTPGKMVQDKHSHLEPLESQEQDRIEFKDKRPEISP
How it was run: as §1

ELF5 = target: T10, ELF5 (Homo sapiens, UniProt Q9UKW6-2 1-255); conditions: protein: recombinant; tags: N-terminal GST; dsDNA, one strand shown
T10 sequence: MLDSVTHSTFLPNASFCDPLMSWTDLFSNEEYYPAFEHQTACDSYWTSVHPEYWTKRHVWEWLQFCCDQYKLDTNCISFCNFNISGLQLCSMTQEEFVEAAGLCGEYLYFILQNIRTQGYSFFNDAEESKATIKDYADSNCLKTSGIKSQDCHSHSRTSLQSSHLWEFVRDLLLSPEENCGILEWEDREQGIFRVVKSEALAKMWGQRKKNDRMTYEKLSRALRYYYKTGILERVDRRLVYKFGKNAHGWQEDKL
How it was run: as §1

ETV3 = target: T11, ETV3 (Homo sapiens, UniProt P41162-2 1-143); conditions: protein: recombinant; tags: N-terminal GST; dsDNA, one strand shown
T11 sequence: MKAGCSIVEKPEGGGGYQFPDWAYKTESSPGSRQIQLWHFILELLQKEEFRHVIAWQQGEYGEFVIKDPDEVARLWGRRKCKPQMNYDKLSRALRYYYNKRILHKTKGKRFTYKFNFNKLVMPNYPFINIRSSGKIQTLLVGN
How it was run: as §1

ETV6 = ETV6 (Homo sapiens, UniProt P41212 1-452); conditions: protein: recombinant; tags: N-terminal GST; dsDNA, one strand shown
ETV6, sequence (P41212 whole entry): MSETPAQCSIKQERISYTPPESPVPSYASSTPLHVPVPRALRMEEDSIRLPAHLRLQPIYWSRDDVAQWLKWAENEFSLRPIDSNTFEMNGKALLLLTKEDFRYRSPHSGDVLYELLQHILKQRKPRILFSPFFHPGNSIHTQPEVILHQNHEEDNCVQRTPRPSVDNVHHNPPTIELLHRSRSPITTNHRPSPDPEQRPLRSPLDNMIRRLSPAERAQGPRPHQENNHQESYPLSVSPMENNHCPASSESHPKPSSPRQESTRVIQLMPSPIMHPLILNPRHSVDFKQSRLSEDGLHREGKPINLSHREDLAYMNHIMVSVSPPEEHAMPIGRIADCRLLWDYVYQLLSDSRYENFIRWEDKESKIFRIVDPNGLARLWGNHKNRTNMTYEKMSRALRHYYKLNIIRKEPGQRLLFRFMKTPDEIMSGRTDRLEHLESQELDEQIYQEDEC
How it was run: as §1

Sequence | binding signal (FEV) | binding signal (ETV5) | binding signal (HSF1) | binding signal (ELF4) | binding signal (ELK4) | binding signal (ETV2) | binding signal (ELF3) | binding signal (CRX) | binding signal (ETV1) | binding signal (ERF) | binding signal (ETV3L) | binding signal (ETS2) | binding signal (SPDEF) | binding signal (ETV7) | binding signal (ELF5) | binding signal (ETV3) | binding signal (ETV6)
TACAAA | 1.11 fold enrichment (6-mer frequency, TF over GST control) | 1.15 fold enrichment (6-mer frequency, TF over GST control) | 1.12 fold enrichment (6-mer frequency, TF over GST control) | 1.13 fold enrichment (6-mer frequency, TF over GST control) | 1.09 fold enrichment (6-mer frequency, TF over GST control) | 1.17 fold enrichment (6-mer frequency, TF over GST control) | 1.06 fold enrichment (6-mer frequency, TF over GST control) | 1.22 fold enrichment (6-mer frequency, TF over GST control) | 1.14 fold enrichment (6-mer frequency, TF over GST control) | 1.1 fold enrichment (6-mer frequency, TF over GST control) | 1.03 fold enrichment (6-mer frequency, TF over GST control) | 1.17 fold enrichment (6-mer frequency, TF over GST control) | 1.14 fold enrichment (6-mer frequency, TF over GST control) | 1.11 fold enrichment (6-mer frequency, TF over GST control) | 1.13 fold enrichment (6-mer frequency, TF over GST control) | 1.08 fold enrichment (6-mer frequency, TF over GST control) | 1.16 fold enrichment (6-mer frequency, TF over GST control)
AAGCTC | 1.14 fold enrichment (6-mer frequency, TF over GST control) | 1.16 fold enrichment (6-mer frequency, TF over GST control) | 1.42 fold enrichment (6-mer frequency, TF over GST control) | 1.21 fold enrichment (6-mer frequency, TF over GST control) | 1.2 fold enrichment (6-mer frequency, TF over GST control) | 1.15 fold enrichment (6-mer frequency, TF over GST control) | 1.2 fold enrichment (6-mer frequency, TF over GST control) | 1.68 fold enrichment (6-mer frequency, TF over GST control) | 1.22 fold enrichment (6-mer frequency, TF over GST control) | 1.2 fold enrichment (6-mer frequency, TF over GST control) | 1.2 fold enrichment (6-mer frequency, TF over GST control) | 1.13 fold enrichment (6-mer frequency, TF over GST control) | 1.06 fold enrichment (6-mer frequency, TF over GST control) | 1.08 fold enrichment (6-mer frequency, TF over GST control) | 1.07 fold enrichment (6-mer frequency, TF over GST control) | 1.18 fold enrichment (6-mer frequency, TF over GST control) | 1.23 fold enrichment (6-mer frequency, TF over GST control)
